From PubChem BioAssay (NCATS) come the findings set out here.

Test [1] has as its target 3',5'-cyclic-AMP phosphodiesterase 4B (Homo sapiens) (UniProt Q07343). As to the kind of experiment: qHTS Assay for Inhibitors of PDE-IV (AID 607; active means well fitted activation curve with a large enough effect in the main read-out, with a control signal flat, not every such curve was filed as active). The gist of the method: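 ACTOne HEK293 cells carry a modified cAMP-gated CNG channel and express endogenous PDE4; plated 1000 cells/well, compounds up to 22.9 uM final. Membrane-potential dye fluorescence (ex 535/em 590) was read; parental cells received 10 uM forskolin + 100 uM RO 20-1724.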

The target in test [2] is Cytochrome P450 3A4 (Homo sapiens) (UniProt P08684). Description: qHTS Assay for Inhibitors and Substrates of Cytochrome P450 3A4 (AID 884). Further: nearly all actives have a fitted effect of over 50% in size. Further: potency means the concentration at half of the fitted maximal effect. In a few lines: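 20 nM human CYP3A4 with 25 uM Luciferin-PPXE (at KM) in 200 mM KPO4, preincubated 10 min with compound; NADPH regeneration started a 60 min RT reaction. Luciferin detected by luminescence, normalized to 57 uM ketoconazole as full inhibition.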
Sequence of Cytochrome P450 3A4 (Homo sapiens) (P08684 whole entry, looked up): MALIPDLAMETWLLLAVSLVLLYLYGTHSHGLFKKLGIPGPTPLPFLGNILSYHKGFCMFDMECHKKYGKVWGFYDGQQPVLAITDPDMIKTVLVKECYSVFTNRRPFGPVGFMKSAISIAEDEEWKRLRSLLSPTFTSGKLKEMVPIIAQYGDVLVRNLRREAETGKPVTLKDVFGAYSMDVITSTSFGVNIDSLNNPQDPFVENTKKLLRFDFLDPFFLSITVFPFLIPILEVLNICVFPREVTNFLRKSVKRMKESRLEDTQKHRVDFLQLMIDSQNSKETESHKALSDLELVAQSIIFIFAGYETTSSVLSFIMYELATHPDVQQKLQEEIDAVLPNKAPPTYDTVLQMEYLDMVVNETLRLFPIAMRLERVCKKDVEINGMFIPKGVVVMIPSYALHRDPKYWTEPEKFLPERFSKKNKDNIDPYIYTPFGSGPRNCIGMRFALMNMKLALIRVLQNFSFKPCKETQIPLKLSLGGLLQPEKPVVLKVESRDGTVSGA
On the technique in general: In qHTS, concentration-response curves come from the screen itself.

Test [3] deals with Cytochrome P450 2C19 (Homo sapiens) (UniProt P33261). As to the kind of experiment: qHTS Assay for Inhibitors and Substrates of Cytochrome P450 2C19 (AID 899). Further: nearly all actives have a fitted effect of over 60% in size. Further: potency means the concentration at half of the fitted maximal effect. The gist of the method: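 In 50mM KPO4, the reaction held 5nM enzyme and KM-level (10uM) Luciferin-H EGE; it ran 60 min at 37C after NADPH regeneration and a 10 min compound preincubation. Luminescence values were scaled to 57uM ketoconazole as complete inhibition.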
Sequence of Cytochrome P450 2C19 (Homo sapiens) (P33261 whole entry, looked up): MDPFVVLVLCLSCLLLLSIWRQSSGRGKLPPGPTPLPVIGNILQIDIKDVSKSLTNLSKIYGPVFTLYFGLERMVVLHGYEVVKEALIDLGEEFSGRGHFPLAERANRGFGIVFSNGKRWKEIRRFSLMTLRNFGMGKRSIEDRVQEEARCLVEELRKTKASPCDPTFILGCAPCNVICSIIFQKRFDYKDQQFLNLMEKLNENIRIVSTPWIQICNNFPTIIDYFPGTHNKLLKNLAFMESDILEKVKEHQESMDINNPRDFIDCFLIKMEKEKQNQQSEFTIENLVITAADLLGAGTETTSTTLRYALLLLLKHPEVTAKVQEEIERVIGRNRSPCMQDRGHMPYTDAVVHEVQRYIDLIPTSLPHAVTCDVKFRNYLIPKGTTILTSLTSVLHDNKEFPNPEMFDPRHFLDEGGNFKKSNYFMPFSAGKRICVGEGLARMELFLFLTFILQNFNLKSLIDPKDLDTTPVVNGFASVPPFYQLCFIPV

Test [4] is described as follows: Confirmation and Secondary Assay for Modulators of Hemoglobin Beta Chain Splicing at IVS2 654 locus (AID 910).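 Further: per-well total GFP intensity by laser scanning cytometry after 2-day treatment.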 The gist of the method: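 HeLa cells stably carrying EGFP interrupted by mutant beta-globin IVS2-654 intron (CMV-driven) were treated with compound for 2 days at 37C; corrected splicing was scored as total peak GFP intensity per well (488 nm excitation, 500-520 nm emission).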

The nature of test [5]: Cellular Toxicity (caspase-3) HepG2 (AID 654).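 Further: cells exposed to compound for 16 hours before reading.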 The gist of the method: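 HepG2 cells (1500/well) in complete medium were treated with compounds for 16 hr at 37 °C. Caspase-3/7 activity was then read as luminescence from peptide-aminoluciferin cleavage. AC50 came from Hill fits, normalized to DMSO and 100 uM tamoxifen.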
Test [6] can be described thus: Cellular Toxicity (caspase-3) HUV-EC-C (AID 656). In a few lines:
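Luminescent Caspase-Glo 3/7 readout after 16 h, 37 °C compound exposure of HUV-EC-C endothelial cells, 1000 per well, complete medium. AC50 derived by Hill fitting, with DMSO as baseline and 100 uM tamoxifen as full activation.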

Test [7] can be described thus: Cellular Toxicity (caspase-3) SHSY5Y (AID 657). The gist of the method: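 Luminescent Caspase-Glo 3/7 read-out, 1 hr room temperature, follows 16 hours of compound treatment of SH-SY5Y cells at 37 °C. Normalization: DMSO basal, 10 uM staurosporine as 100%; AC50 values from Hill-equation concentration-response fits.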
The nature of test [8]: Cellular Toxicity (caspase-3) BJ (AID 658). In a few lines: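 Luminescent aminoluciferin-substrate cleavage reports caspase 3/7 activity in normal human BJ fibroblasts after 16 hr compound exposure at 37 °C. Normalized to DMSO (basal) and 10 uM staurosporine (100%); AC50 from Hill fit of concentration-response.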
Test [9] is described as follows: Cellular Toxicity (caspase-3) MRC-5 (AID 659). As to conditions: Potency: caspase-3 activation. The gist of the method: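 Luminescence from caspase-cleaved aminoluciferin substrate (Caspase-Glo 3/7, 1 hr RT) reports caspase 3/7 activity in MRC-5 lung fibroblasts after 16 hr compound exposure. Normalized to DMSO basal and 10 uM staurosporine as 100%; AC50 from Hill fits.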

A short description of test [10]: Cellular Toxicity (caspase-3) Mesangial (AID 660).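 Further: cells exposed to compound for 16 h before the caspase read.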 In a few lines: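 Human renal glomerular mesangial cells (1000/well) were treated with compounds for 16 h at 37 °C in complete medium, then caspase 3/7 activity was read by Caspase-Glo luminescence. Data were normalized to DMSO and 100 uM tamoxifen; AC50 from Hill fits.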
Test [11] in a line: Cellular Toxicity (caspase-3) SK-N-SH (AID 661). The gist of the method:
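SK-N-SH human neuroblastoma cells (1500/well) were treated with compounds for 16 hr at 37 °C in complete medium; caspase 3/7 activity was read by Caspase-Glo luminescence. AC50 came from Hill fits of data normalized to DMSO and 10 uM staurosporine.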

A short description of test [12]: Cellular Toxicity (caspase-3) H-4-II-E (AID 663).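 Further: cells exposed to compound for 16 hr before readout.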 In a few lines: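 Luminescence from caspase-cleaved aminoluciferin substrate, read 20 min after reagent addition, reports caspase 3/7 activation in rat H-4-II-E cells after 16 hr compound exposure. Normalized to DMSO (basal) and 100 uM tamoxifen (100%); AC50 from Hill fits.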
The nature of test [13]: Cellular Toxicity (caspase-3) Hek293 (AID 664).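 Further: cells exposed to compound for 16 h at 37 °C before readout.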 The gist of the method: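 HEK293 cells were exposed to compounds in complete medium for 16 hr at 37 °C, then caspase-3/7 activity was read by Caspase-Glo 3/7 luminescence after 20 min at room temperature. Data normalized to DMSO and 100 uM tamoxifen; AC50 from Hill fits.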
A short description of test [14]: Cellular Toxicity (caspase-3) N2a (AID 665).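 Further: compound exposure lasted 16 h at 37 °C before readout.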 The gist of the method:
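Mouse N2a neuroblastoma cells (1500/well) were treated with compounds for 16 h at 37 °C, then caspase-3/7 activity was read by Caspase-Glo luminescence after 1 h at room temperature. Data were normalized to DMSO and 10 uM staurosporine; AC50 from Hill fits.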

Test [15] is described as follows: Cellular Toxicity (caspase-3) NIH 3T3 (AID 666). In a few lines:
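Mouse NIH 3T3 fibroblasts (1000 cells/well) were treated with compound for 16 hr at 37°C in complete medium; caspase-3/7 activity was read by Caspase-Glo luminescence. Normalized to DMSO and 100 uM tamoxifen; AC50 from Hill fits.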

Test [16] can be described thus: Cellular Toxicity (caspase-3) Renal Proximal Tubule (AID 667).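 Further: cells exposed to compound for 16 hours at 37 °C before detection.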 In a few lines:
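Caspase 3/7 activation measured by luminescent aminoluciferin release in primary rat proximal tubule cells after 16 hr compound exposure at 37 °C. AC50 from Hill-fitted concentration-response, scaled between DMSO and 10 uM staurosporine.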

The target in test [17] is Cytochrome P450 2D6 (Homo sapiens) (UniProt P10635). As to the kind of experiment: qHTS Assay for Inhibitors and Substrates of Cytochrome P450 2D6 (AID 891). Further: nearly all actives have a fitted effect of over 60% in size. Further: potency means the concentration at half of the fitted maximal effect. The gist of the method:
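Human CYP2D6 (5 nM) with 30 uM Luciferin-ME EGE (at Km) in 100 mM KPO4, compound preincubated 10 min, then NADPH regeneration system for 60 min at room temperature. Luciferin read by luminescence; normalized to 1.43 uM quinidine.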

Test [18] has as its target Cytochrome P450 2C9 (Homo sapiens) (UniProt P11712). Description: qHTS Assay for Inhibitors and Substrates of Cytochrome P450 2C9 (AID 883). Further: nearly all actives have a fitted effect of over 60% in size. In a few lines: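 CYP2C9 deoxyluciferin hydroxylation, 37C, 60 min with NADPH regeneration; 10nM enzyme, 100uM Luciferin-H (KM). Glo detection reagent stopped reaction; luminescence normalized to sulphaphenazole (57uM) full inhibition.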

In test [19] the target is Cytochrome P450 3A4 (Homo sapiens) (UniProt P08684). As to the kind of experiment: qHTS Assay for Activators of Cytochrome P450 3A4 (AID 885). Further: nearly all actives have a fitted effect of over 65% in size. In a few lines:
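20nM CYP3A4 + 25uM Luciferin-PPXE (=KM), 200mM KPO4; cpd 10 min RT; NADPH regen, 60 min RT; stop w/ detection buffer, 20 min; luminescence. Normalized to 57 uM ketoconazole.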

Values without a mark were called inactive. Records with an inconclusive call do not appear. The source made the active and inactive calls. Unless noted, the call rests on the fitted dose curve; in most records, active means well fitted curve in the direction sought with a large enough effect; inconclusive means small, poorly fitted or top-dose-only effect, or another doubt; inactive means no such curve, though single readings can be large; an effect the other way counts as inactive or inconclusive.

Sequence of 3',5'-cyclic-AMP phosphodiesterase 4B (Homo sapiens) (Q07343 whole entry, looked up): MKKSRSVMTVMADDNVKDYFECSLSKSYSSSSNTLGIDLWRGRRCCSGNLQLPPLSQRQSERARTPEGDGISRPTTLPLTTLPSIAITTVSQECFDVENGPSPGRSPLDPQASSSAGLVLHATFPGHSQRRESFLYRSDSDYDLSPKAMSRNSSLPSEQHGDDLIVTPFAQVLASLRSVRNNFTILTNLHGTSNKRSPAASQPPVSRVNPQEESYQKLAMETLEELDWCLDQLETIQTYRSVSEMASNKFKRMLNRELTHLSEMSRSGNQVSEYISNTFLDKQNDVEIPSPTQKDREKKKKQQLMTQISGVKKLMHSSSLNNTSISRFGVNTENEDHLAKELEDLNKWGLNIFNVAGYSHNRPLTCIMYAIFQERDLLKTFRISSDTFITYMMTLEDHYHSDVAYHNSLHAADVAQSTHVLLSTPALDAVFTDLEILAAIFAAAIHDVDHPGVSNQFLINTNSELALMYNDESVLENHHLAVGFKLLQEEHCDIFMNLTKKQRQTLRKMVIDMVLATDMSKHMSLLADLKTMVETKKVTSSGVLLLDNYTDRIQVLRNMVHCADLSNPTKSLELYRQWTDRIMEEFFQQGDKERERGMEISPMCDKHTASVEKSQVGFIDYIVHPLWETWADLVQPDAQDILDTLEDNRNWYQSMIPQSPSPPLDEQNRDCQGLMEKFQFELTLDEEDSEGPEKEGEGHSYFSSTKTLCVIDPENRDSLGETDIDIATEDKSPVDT
Sequence of Cytochrome P450 2D6 (Homo sapiens) (P10635 whole entry, looked up): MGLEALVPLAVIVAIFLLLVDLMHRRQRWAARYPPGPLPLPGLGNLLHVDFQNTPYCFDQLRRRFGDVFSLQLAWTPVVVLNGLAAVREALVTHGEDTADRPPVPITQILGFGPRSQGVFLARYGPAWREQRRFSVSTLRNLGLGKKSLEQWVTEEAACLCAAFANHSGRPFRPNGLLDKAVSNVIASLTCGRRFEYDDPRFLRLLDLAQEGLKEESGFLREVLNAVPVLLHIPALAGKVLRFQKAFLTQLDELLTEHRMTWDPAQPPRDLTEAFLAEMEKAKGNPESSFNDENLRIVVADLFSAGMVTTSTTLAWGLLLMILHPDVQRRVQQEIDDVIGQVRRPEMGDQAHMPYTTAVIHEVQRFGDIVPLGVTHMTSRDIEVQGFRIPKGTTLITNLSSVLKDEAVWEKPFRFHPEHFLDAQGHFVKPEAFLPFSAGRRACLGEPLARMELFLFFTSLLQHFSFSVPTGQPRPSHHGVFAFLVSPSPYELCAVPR
Sequence of Cytochrome P450 2C9 (Homo sapiens) (P11712 whole entry, looked up): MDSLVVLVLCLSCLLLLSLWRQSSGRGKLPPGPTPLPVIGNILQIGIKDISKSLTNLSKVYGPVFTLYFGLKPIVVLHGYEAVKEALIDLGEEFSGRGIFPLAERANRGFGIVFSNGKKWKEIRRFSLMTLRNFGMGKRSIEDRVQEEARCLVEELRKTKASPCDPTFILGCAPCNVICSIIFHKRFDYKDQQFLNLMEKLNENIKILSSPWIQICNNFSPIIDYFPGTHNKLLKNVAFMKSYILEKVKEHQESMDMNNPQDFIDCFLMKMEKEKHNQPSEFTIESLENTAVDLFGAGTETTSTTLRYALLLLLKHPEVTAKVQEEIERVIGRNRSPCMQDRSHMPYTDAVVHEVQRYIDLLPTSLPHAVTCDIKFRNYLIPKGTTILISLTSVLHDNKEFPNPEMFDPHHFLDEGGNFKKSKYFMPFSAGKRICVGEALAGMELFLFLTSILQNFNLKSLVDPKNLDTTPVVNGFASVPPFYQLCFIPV

For the molecule `C#CCN(C)Cc1ccccc1`, in test [1], the molecule was called inactive. In test [2], the Potency result was “inactive”.
For `C=Cc1c(C)c2cc3[nH]c(cc4nc(cc5nc(cc1[nH]2)C(C)=C5CCC(=O)O)C(CCC(=O)O)=C4C)c(C)c3C=C`, the result in test [1] and in [4] was inactive. Besides, the Potency result in test [2] and in test [3] was “inactive” throughout.
As for `CCCn1cnc2c1c(=O)n(CCCCC(C)=O)c(=O)n2C`, the result in test [1] was inactive.
As to `CC(C)NC[C@H](O)c1ccc(O)c(O)c1`, in test [1], the molecule was classed as inactive.
`Cc1cc(CC(=O)O)n(C)c1C(=O)c1ccc(Cl)cc1`: the result in test [1], in test [6], in test [7], in test [8], in [10] and in test [11] was inactive. For the same molecule, the molecule was called inactive in test [12], in [13], in test [14], in test [15], in [16] and in [4]. For the same molecule, the Potency result in test [5], in [9] and in test [2] was “inactive” each time.
Take `CCCCOc1cc(C(=O)OCCN(CC)CC)ccc1N`: the outcome in test [1] was inactive.
Regarding `c1ccc(CN(CC2=NCCN2)c2ccccc2)cc1`, the molecule was classed as inactive in test [1] and in [4]. Further, in test [2], the Potency entry was “inactive”. Besides, the Potency in test [17] was 2.51 µM (active).
As to `Nc1ccc(S(=O)(=O)Nc2ccc(Cl)nn2)cc1`, the outcome in test [1] and in [4] was inactive. Also, the Potency result in test [2] is “inactive”.
With `Nc1ccc(S(=O)(=O)NC(=O)c2ccccc2)cc1`, the outcome in [1] and in [4] was inactive. The Potency result in [2] is “inactive”.
Consider `CC1(C)OC(=O)NC1=O`, for which the result in [1] and in [4] was inactive. For the same molecule, in [2], the Potency result was “inactive”.
In the case of `CCCCCCCCCCCCCCCC(=O)NCCO`, the call in test [1] was inactive.
As for `NC(N)=NCCC[C@H](N)C(=O)O`, in test [1], the molecule was classed as inactive. In addition, the Potency entry in [18] and in test [17] was “inactive” each time.
`CCOc1ccc2ccccc2c1C(=O)N[C@@H]1C(=O)N2[C@@H]1SC(C)(C)[C@@H]2C(=O)O`: the call in [1] was inactive.
Take `CCn1cc(C(=O)O)c(=O)c2cnc(N3CCNCC3)nc21`: the molecule was classed as inactive in test [1] and in test [4]. In addition, the Potency entry in [2] is “inactive”.
Consider `CN(C)CCC=C1c2ccccc2CCc2ccccc21`, for which the call in [1], in test [6], in [7], in test [8], in [10] and in test [11] was inactive. Further, the call in [12], in test [13], in [14], in [15], in [16] and in test [19] was inactive. Moreover, the outcome in [4] was inactive. For the same molecule, the Potency entry in [5], in test [9] and in [2] was “inactive” in each case.
As for `CCN(CC)CCNC(=O)c1cc(Cl)c(N)cc1OC`, the molecule was classed as inactive in test [1] and in [4]. Further, in test [2], the Potency entry is “inactive”.
With `CCCCOC(=O)c1ccc(O)cc1`, the molecule was classed as inactive in test [1], in [6], in test [7], in [8], in [10] and in test [11]. The call in test [12], in test [13], in [14], in [15] and in test [16] was inactive. Moreover, the Potency entry in test [5], in test [9] and in [2] was “inactive” throughout. Also, in test [3], the Potency is 6.31 µM (active).
Turning to `C[C@H](N)[C@H](O)c1cccc(O)c1`, the outcome in test [1] was inactive.
Regarding `COC(=O)C1=C(C)NC(C)=C(C(=O)OC)C1c1ccccc1[N+](=O)[O-]`, the molecule was classed as inactive in test [1], in [6], in test [8], in test [10], in [11] and in test [12]. Moreover, the result in test [13], in test [14], in [16] and in test [4] was inactive. Moreover, the Potency result in test [5] and in test [9] was “inactive” each time.
Regarding `NS(=O)(=O)c1cc2c(cc1Cl)NC(CSCc1ccccc1)=NS2(=O)=O`, the result in test [1], in [19] and in [4] was inactive. The Potency in test [2] was 25.1 µM (active).
